This note sets out measurements from PubChem BioAssay (NCATS).

For test [1], the target named is Lysosomal acid glucosylceramidase (Homo sapiens) (UniProt P04062). The experiment in a line: Glucocerebrosidase-p2 (AID 348; in the data active = potency below about 10 µM; also: potency is read from the fitted curve at half-maximal effect). As to conditions: purified GBA, blue fluorogenic substrate, 40 min. Put shortly: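 Normal human glucocerebrosidase (0.2 nM) with blue fluorogenic substrate (80 uM final) in citrate/phosphate pH 5.9 with 10mM sodium taurocholate, 0.01% tween-20; 40 min RT, NaOH/glycine stop; fluorescence Ex 365/Em 440; AC50 from a titration from 0.6 nM upwards.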

The nature of test [2]: AP1 Signaling Pathway (AID 357).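 Also: ME-180 reporter cells stimulated with EGF at its EC50 level; % is scaled to controls: 0 for no effect and ±100 for the full control effect.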 The following applies: ME-180 AP-1-bla reporter, EGF-induced, beta-lactamase ratio, 5 h; at 7.69 µM (top of the series) unless noted. Put shortly:
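A ratiometric CCF4 readout (405 nm excitation; 460 and 530 nm emission) quantified AP-1-driven beta-lactamase in ME-180 cells after 5 h with compound and EC50 EGF; AC50 values were derived for activators and inhibitors.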

Test [3] addresses Cytochrome P450 1A2 (Homo sapiens) (UniProt P05177). Put plainly: p450-cyp1a2 (AID 410; calls by dose curve; also: potency is read from the fitted curve at half-maximal effect;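 as to activity change, negative = inhibition: -100% = full effect of reference inhibitor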). As to conditions: recombinant CYP1A2, luciferin-ME demethylation, luminescence; series mostly up to 11.4 µM. In short, it runs like this: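 20nM CYP1A2, 100uM Luciferin-ME (=Km), 100mM KPO4; cpd 10 min RT; +NADPH regen, 60 min RT; stop/detect 20 min; luminescence. Normalized to furafylline 57 uM = full inhibition.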

Test [4] is described as follows: NFAT Signaling Pathway (AID 444).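 Also: carbachol stimulus at about its EC50 of 1 µM final; % is scaled to controls: 0 for no effect and ±100 for the full control effect.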 As to conditions: Jurkat NFAT-bla M1, carbachol, beta-lactamase ratio, 5 h; at 7.69 µM (top of the series) unless noted. Put shortly: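 Jurkat cells carrying an NFAT-driven β-lactamase reporter and co-transfected muscarinic M1 receptor were treated with compound plus carbachol (1 uM final, an EC50 level) for 5 h at 37 °C. CCF4 loading followed for 1 h at RT; 460/530 nm ratio gave %activity.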

Test [5] is described as follows: Stat Signaling Pathway (AID 446).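 Also: ME-180 cervical cancer cells given 40 pM IL-6 alongside compound; SIE-controlled beta-lactamase reporter measured as 460/530 nm FRET emission ratio; % is scaled to controls: 0 for no effect and ±100 for the full control effect.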 The following applies: ME-180 SIE beta-lactamase reporter, IL-6 stimulated, 5 h; at 7.69 µM (top of the series) unless noted. Put shortly:
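FRET read-out (405 nm excitation, 460/530 nm emission) of a beta-lactamase reporter under a STAT-inducible element in ME-180 cervical carcinoma cells. Cells with compound receive 40 pM IL-6 for 5 h. Values are normalised to AC90 stimulation and AC90 JAK-inhibitor controls.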

The target of test [6] is Glucocorticoid receptor (Homo sapiens) (UniProt P04150). The experiment in a line: GR-GFP Redistribution (AID 450;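 active = compounds whose dose series gives a full or clear partial fitted curve of increased nuclear translocation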; also: potency is read from the fitted curve at half-maximal effect). As to conditions: U2OS GR-GFP nuclear translocation, laser cytometry, 2 h.
For test [7] the target is unchanged. The experiment in a line: GR-EFC Redistribution (AID 451; calls by dose curve; also: potency is read from the fitted curve at half-maximal effect). As to conditions: CHO-K1 GR-EFC translocation, beta-gal luminescence, 2 h. Put shortly:
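CHO-K1 cells stably expressing nuclear-localized β-gal enzyme acceptor and GR fused C-terminally to the enzyme donor fragment; ligand-driven nuclear translocation restores β-gal by complementation. Compounds titrated up to 46 uM final, 2 h at 37 °C; luminescence read.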

The target of test [8] is Mitogen-activated protein kinase 10 (Mus musculus) (UniProt Q61831). The experiment in a line: JNK3 AlphaScreen Assay (AID 530).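 Also: kinase came from lysate of stimulated human HepG2 cells; signal reports phosphorylation of biotinylated GST-cJun 1-79 at Ser73 with 10 µM ATP; % is scaled to controls: 0 for no effect and ±100 for the full control effect.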 As to conditions: JNK3 lysate, c-Jun phosphorylation; series mostly up to 11.4 µM. Put shortly:
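Biotinylated GST-cJun(1-79) served as substrate for JNK3 in HepG2 lysates stimulated with IL-1beta and TNF-alpha. ATP was 10 uM final, pH 7.6. Ser73 phosphorylation was quantified by AlphaScreen (680 nm excitation).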

The target in test [9] is 3',5'-cyclic-AMP phosphodiesterase 4B (Homo sapiens) (UniProt Q07343). Put plainly: qHTS Assay for Inhibitors of PDE-IV (AID 607; active = well fitted activation curve with a large enough effect in the main read-out, with a control signal flat, not every such curve was filed as active; also: % of control where 0% means no effect). The following applies: HEK293 ACTOne CNG channel cells, membrane potential fluorescence; series mostly up to 22.9 µM. Put shortly:
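Cell-based read-out of cAMP via a modified cyclic nucleotide-gated channel and membrane potential dye (535/590 nm) in HEK293 cells expressing PDE4 endogenously. Compounds tested up to 22.9 uM final; 100 uM RO 20-1724 reference.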

Test [10] addresses Cytochrome P450 2C9 (Homo sapiens) (UniProt P11712). The experiment in a line: qHTS Assay for Inhibitors and Substrates of Cytochrome P450 2C9 (AID 883; active = well fitted curve in the direction sought with a large enough effect; an effect the other way counts as inactive or inconclusive; also: nearly all actives have a fitted effect of over 60% in size; also: potency is read from the fitted curve at half-maximal effect). The following applies: recombinant CYP2C9, luciferin-H luminescence, 60 min; series mostly up to 11.4 µM. In short, it runs like this:
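Human CYP2C9 (10nM) hydroxylated Luciferin-H (100uM, at its KM) to luciferin in 25mM KPO4. Compound was preincubated 10 min at 37C, then NADPH regeneration started a 60 min reaction at 37C. Luminescence was read after detection reagent, normalized to 57uM sulphaphenazole.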

Test [11] concerns the target Cytochrome P450 3A4 (Homo sapiens) (UniProt P08684). The experiment in a line: qHTS Assay for Inhibitors and Substrates of Cytochrome P450 3A4 (AID 884; active = well fitted curve in the direction sought with a large enough effect; an effect the other way counts as inactive or inconclusive; also: nearly all actives have a fitted effect of over 50% in size; also: potency is read from the fitted curve at half-maximal effect). The following applies: recombinant CYP3A4, Luciferin-PPXE luminescence; series mostly up to 57.1 µM. Put shortly: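 Luminescent readout of luciferin produced by CYP3A4 (20 nM) dealkylation of Luciferin-PPXE, 25 uM (its KM). NADPH-driven reaction ran 60 min at RT after 10 min compound preincubation; data scaled to 57 uM ketoconazole as 100% inhibition.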

Test [12] has as its target Cytochrome P450 2D6 (Homo sapiens) (UniProt P10635). The experiment in a line: qHTS Assay for Inhibitors and Substrates of Cytochrome P450 2D6 (AID 891; active = well fitted curve in the direction sought with a large enough effect; an effect the other way counts as inactive or inconclusive; also: nearly all actives have a fitted effect of over 60% in size; also: potency is read from the fitted curve at half-maximal effect). The following applies: recombinant CYP2D6, luciferin-ME EGE luminescence; series mostly up to 11.4 µM. In short, it runs like this: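 Luminescent read-out of luciferin formed by 5 nM human CYP2D6 demethylating 30 uM Luciferin-ME EGE (Km level) over 60 min at room temperature after NADPH regeneration addition. Data normalized to full inhibition by 1.43 uM quinidine.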

Test [13] addresses Cytochrome P450 3A4 (Homo sapiens) (UniProt P08684). Put plainly: qHTS Assay for Activators of Cytochrome P450 3A4 (AID 885; active = well fitted curve in the direction sought with a large enough effect; an effect the other way counts as inactive or inconclusive; also: nearly all actives have a fitted effect of over 65% in size). The following applies: recombinant CYP3A4, Luciferin-PPXE luminescence, 60 min; series mostly up to 11.4 µM. In short, it runs like this:
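Luminescent readout of luciferin formed from 25 uM Luciferin-PPXE (KM level) by 20 nM CYP3A4 in 200 mM KPO4, with 60 min NADPH-driven reaction at room temperature after 10 min compound exposure. Ketoconazole (57 uM) defined 100% inhibition.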

Test [14] has as its target Cytochrome P450 2C19 (Homo sapiens) (UniProt P33261). Put plainly: qHTS Assay for Inhibitors and Substrates of Cytochrome P450 2C19 (AID 899; active = well fitted curve in the direction sought with a large enough effect; an effect the other way counts as inactive or inconclusive; also: nearly all actives have a fitted effect of over 60% in size; also: potency is read from the fitted curve at half-maximal effect). The following applies: recombinant CYP2C19, luciferin-H EGE luminescence; series mostly up to 11.4 µM. Put shortly:
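Human CYP2C19 (5nM) with Luciferin-H EGE at 10uM (its KM) in 50mM KPO4 was preincubated with compound for 10 min at 37C. NADPH regeneration started a 60 min 37C reaction. Luciferin was read by luminescence, normalized to 57uM ketoconazole.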

Test [15] is described as follows: qHTS Assay for Identification of Small Molecule Agonists for Hypoxia Response Element Signaling Pathway (AID 914; active = well fitted activation curve with a large enough effect in the signal ratio, with a control signal flat, not every such curve was filed as active; the % refers to the signal ratio; also: % of control where 0% means no effect). As to conditions: ME-180 (cervical carcinoma) HRE-bla reporter, beta-lactamase ratio, CoCl2, 17 h; activation: stronger effect = higher value. In short, it runs like this:
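Read-out: CCF4 FRET ratio of 460nm to 530nm emission (excitation 405nm) after 2.5 hours at room temperature, taken from HRE-bla ME-180 cells that had been exposed to compound and EC50 CoCl2 for 17 hours.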

A number with no mark means an inactive call. Inconclusive results are not listed. Calls of active or inactive are those of the source. Unless noted, calls follow the shape of the dose curve; as a rule, active = well fitted curve in either direction with a large enough effect (not every such curve was filed as active); inconclusive = small, poorly fitted or top-dose-only effect, or another doubt; inactive = flat fitted curve, though single readings scatter.

Chain of Glucocorticoid receptor (Homo sapiens) (P04150 whole entry, looked up): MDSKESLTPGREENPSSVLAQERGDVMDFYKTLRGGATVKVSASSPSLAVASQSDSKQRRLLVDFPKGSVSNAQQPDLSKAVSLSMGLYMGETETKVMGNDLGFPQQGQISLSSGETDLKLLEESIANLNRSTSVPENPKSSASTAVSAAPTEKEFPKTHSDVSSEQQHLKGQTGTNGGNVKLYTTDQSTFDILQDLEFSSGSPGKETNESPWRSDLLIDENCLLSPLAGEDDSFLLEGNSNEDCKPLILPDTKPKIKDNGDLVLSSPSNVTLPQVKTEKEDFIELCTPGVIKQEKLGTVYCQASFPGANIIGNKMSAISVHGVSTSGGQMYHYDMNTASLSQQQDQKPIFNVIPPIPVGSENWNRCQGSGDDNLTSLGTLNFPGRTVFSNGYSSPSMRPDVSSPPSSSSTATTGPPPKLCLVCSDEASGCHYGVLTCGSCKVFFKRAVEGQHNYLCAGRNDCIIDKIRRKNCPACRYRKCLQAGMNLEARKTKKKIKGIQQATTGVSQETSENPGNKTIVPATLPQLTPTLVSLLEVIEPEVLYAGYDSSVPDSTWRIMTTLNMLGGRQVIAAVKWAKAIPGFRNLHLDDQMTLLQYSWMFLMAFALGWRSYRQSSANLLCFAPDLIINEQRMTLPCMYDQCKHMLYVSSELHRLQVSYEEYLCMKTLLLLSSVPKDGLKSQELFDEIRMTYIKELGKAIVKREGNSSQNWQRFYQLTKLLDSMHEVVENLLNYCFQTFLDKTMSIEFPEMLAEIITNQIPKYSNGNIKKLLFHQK
Chain of Cytochrome P450 2C9 (Homo sapiens) (P11712 whole entry, looked up): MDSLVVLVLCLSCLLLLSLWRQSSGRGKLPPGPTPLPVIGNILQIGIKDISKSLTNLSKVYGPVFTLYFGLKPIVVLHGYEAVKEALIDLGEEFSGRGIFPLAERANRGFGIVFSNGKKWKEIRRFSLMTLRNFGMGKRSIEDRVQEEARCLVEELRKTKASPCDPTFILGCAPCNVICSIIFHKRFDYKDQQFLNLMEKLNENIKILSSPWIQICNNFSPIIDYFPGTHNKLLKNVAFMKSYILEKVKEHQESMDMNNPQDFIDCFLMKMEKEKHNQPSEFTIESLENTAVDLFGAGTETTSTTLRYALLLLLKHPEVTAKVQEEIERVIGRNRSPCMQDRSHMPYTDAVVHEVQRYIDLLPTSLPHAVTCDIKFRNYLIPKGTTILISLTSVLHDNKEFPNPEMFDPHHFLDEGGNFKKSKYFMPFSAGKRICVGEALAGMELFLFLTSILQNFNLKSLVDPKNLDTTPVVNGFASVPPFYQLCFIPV
Chain of Cytochrome P450 3A4 (Homo sapiens) (P08684 whole entry, looked up): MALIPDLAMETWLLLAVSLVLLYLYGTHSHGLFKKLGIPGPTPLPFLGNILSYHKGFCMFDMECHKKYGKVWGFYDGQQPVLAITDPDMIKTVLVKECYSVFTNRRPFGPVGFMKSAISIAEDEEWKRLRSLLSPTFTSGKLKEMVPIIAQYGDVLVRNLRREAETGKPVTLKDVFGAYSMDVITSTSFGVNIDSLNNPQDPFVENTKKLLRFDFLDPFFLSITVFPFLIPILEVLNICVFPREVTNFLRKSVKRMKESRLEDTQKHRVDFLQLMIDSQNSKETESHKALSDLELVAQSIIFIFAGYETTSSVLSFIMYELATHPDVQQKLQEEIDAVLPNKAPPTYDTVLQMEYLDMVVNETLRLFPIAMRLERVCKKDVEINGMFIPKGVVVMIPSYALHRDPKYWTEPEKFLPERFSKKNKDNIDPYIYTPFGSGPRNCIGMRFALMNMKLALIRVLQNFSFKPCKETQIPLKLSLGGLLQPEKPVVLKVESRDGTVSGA
Chain of Cytochrome P450 2C19 (Homo sapiens) (P33261 whole entry, looked up): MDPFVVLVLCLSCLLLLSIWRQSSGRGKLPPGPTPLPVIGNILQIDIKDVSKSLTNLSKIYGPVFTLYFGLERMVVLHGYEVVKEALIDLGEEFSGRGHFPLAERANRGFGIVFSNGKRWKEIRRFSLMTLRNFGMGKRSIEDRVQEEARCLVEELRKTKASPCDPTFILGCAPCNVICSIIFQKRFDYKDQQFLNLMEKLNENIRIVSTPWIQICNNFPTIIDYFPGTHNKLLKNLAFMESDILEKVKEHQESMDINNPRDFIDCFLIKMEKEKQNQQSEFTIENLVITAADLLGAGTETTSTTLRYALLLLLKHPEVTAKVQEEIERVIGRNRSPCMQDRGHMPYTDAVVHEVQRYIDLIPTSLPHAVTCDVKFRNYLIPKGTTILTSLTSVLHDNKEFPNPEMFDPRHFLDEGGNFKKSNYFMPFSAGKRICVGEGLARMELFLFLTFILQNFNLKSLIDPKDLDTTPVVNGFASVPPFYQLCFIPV
Chain of 3',5'-cyclic-AMP phosphodiesterase 4B (Homo sapiens) (Q07343 whole entry, looked up): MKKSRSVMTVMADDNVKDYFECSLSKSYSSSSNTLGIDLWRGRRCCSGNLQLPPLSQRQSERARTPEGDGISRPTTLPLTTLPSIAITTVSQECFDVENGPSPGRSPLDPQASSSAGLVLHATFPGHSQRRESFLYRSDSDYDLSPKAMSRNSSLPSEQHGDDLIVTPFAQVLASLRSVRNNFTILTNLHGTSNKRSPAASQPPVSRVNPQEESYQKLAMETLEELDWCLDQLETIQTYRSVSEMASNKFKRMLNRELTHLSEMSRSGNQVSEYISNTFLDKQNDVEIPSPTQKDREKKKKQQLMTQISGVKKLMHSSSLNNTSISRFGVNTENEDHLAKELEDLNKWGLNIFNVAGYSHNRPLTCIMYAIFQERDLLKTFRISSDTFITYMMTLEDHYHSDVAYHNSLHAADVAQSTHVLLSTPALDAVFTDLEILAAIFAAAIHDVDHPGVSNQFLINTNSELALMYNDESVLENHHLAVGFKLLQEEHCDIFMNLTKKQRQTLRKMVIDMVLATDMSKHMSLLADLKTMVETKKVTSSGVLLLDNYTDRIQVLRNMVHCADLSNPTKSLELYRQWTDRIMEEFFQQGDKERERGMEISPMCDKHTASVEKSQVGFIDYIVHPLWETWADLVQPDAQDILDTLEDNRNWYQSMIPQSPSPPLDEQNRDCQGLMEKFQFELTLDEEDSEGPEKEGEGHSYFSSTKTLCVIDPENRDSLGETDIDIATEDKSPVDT
Chain of Lysosomal acid glucosylceramidase (Homo sapiens) (P04062 whole entry, looked up): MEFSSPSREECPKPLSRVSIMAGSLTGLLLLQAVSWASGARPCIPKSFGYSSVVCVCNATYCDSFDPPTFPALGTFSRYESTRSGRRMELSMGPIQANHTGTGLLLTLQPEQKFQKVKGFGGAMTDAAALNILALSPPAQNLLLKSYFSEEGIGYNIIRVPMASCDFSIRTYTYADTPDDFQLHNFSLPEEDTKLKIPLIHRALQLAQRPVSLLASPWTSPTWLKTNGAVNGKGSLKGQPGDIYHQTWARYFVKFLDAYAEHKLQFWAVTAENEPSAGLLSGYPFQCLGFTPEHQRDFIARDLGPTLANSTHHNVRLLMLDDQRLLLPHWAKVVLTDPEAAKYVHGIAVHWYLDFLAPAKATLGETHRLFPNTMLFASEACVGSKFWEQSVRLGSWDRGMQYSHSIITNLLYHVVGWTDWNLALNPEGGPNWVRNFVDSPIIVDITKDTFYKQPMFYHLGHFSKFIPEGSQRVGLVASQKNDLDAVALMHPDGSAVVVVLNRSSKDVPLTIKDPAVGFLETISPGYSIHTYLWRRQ
Chain of Cytochrome P450 1A2 (Homo sapiens) (P05177 whole entry, looked up): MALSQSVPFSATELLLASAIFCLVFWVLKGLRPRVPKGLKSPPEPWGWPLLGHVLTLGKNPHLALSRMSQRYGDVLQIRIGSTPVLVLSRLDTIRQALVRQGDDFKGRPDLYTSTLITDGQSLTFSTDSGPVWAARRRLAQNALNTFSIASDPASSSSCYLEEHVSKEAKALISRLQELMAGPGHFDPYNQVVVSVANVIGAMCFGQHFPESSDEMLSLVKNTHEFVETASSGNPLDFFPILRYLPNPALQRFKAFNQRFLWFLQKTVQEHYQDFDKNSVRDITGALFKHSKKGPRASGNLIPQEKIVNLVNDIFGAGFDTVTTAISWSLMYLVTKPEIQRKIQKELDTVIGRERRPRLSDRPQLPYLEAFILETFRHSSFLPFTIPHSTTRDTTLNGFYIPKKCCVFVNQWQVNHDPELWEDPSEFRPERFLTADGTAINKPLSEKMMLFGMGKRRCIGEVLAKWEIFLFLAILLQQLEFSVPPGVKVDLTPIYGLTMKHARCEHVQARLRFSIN
Chain of Cytochrome P450 2D6 (Homo sapiens) (P10635 whole entry, looked up): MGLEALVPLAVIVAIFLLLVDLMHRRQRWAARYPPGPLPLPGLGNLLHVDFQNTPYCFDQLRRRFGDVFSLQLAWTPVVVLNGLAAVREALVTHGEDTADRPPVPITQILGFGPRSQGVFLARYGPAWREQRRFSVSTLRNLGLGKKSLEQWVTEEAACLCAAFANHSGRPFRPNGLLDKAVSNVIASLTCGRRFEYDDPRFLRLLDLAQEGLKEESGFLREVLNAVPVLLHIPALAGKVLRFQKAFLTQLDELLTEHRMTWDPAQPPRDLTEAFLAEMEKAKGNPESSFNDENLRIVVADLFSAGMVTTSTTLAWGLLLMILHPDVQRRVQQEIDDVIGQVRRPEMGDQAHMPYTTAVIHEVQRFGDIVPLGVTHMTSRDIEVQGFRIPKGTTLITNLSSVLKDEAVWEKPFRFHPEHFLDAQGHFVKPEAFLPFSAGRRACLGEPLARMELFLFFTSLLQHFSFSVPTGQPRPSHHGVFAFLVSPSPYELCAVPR

With `S=C(S)NCCCn1ccnc1`, the Potency was over 11.4 µM in test [1]; 3.16 µM (active) in [3]; over 46 µM in test [6]; over 9.22 µM in test [7]; 2 µM (active) in test [10]; 1.58 µM (active) in test [11]. Also, the Potency in test [12] is 0.794 µM (active). Further, the figures for the activity change, negative = inhibition in test [2] and in test [4] were 7.59% and -2.39%, respectively. Besides, the activity, negative = inhibition in test [5] is 6.25%. The Potency entry in [8] and in [9] was “inactive” in each case.
`CC1=C/C(=N/O)C([C@H]2C=C(C)CC(C)(C)[C@@H]2O)C(C)(C)C1` (stereo partly drawn): the Potency is over 11.4 µM in test [1]; over 46 µM in test [6]; over 9.22 µM in [7]; 2.51 µM (active) in [10]; 1.58 µM (active) in [14]. For the same compound, the activity change, negative = inhibition in [2] is -3.8%; in [4], -18%. In addition, the Potency result in test [3], in test [8], in test [9] and in test [13] was “inactive” throughout. Besides, the activity, negative = inhibition in test [5] was 0.535%.
In the case of `COc1ccc([C@@H](Nc2ccccn2)c2cc(C(C)(C)C)cc(C(C)(C)C)c2O)cc1`, the Potency is over 11.4 µM in test [1]; over 46 µM in test [6]; over 9.22 µM in [7]; 2.51 µM (active) in test [10]; 2.51 µM (active) in [14]. Further, the activity change, negative = inhibition in test [2] was -15.8%; in test [3], 1.2% [at 2.29 µM]; in test [4] it was -8.5%. The activity, negative = inhibition in test [5] is -15.2%. Moreover, the Potency result in [8], in [9] and in [13] was “inactive” throughout. In test [15], the activation is 3.06%.
Take `O=C(O)c1ccc(SSc2ccc(C(=O)O)cn2)nc1`: the Potency is over 11.4 µM in [1]; 3.16 µM (active) in test [3]; over 46 µM in test [6]; over 9.22 µM in test [7]; 1.58 µM (active) in test [10]; 2.51 µM (active) in test [14]. Besides, the values for the activity change, negative = inhibition in test [2] and in test [4] were -2.82% and 5.74%, respectively. The activity, negative = inhibition in [5] is 15.8%. In addition, the Potency result in test [8] and in test [9] was “inactive” throughout.
On to `COc1ccc(CCCC(=O)O)c(C)c1`, for which the Potency in test [1] is over 11.4 µM; in [6] it was over 46 µM; in test [7], over 9.22 µM. Besides, the results for the activity change, negative = inhibition in [2], in test [4] and in [11] were 1.4%, -4.8% and -0.798% [at 11.4 µM], respectively. Moreover, the Potency result in test [3], in test [8], in test [9], in test [10], in [12] and in test [14] was “inactive” throughout. Also, the activity, negative = inhibition in [5] was -0.975%. Moreover, in [15], the activation was -8.35%.
For `CCCCSCc1nc2nc(Cl)c(Cl)nc2[nH]1`, the Potency was over 11.4 µM in test [1]; 3.16 µM (active) in test [3]; over 46 µM in [6]; over 9.22 µM in [7]; 0.501 µM (active) in test [10]; 2 µM (active) in test [14]. For the same compound, the results for the activity change, negative = inhibition in test [2] and in test [4] were -2.19% and -24.8%, respectively. Moreover, in test [5], the activity, negative = inhibition is -21.2%. The Potency result in test [8] and in test [9] was “inactive” each time.
